Source: PubChem BioAssay (EPA / NIEHS)
Inconclusive results are not listed. Calls of active or inactive are those of the source. How the source made its calls, unless noted: active means hit-call score of the fitted dose curve at least 0.9, where 1 is the maximum; inconclusive means response in the unintended direction; inactive means score below 0.9.

Tests used:
[1] = biological target: human Peroxisome Proliferator-activated Receptor delta (PPARd), PPARD (gene 5467) (UniProt Q03181); test: ATG_PPARd_TRANS: Attagene TRANS-FACTORIAL HepG2 Assay for human Peroxisome Proliferator-activated Receptor delta (PPARd) (AID 2283002)
Procedure, shortened: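 Cell-based TRANS reporter: HepG2, transient MRTU transfection, 24 h exposure. Readout = reporter mRNA (RT-PCR/CE, 6-FAM). Gain-of-signal fit vs DMSO control.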

[2] = biological target: Retinoic acid receptor alpha (Homo sapiens) (UniProt P10276); test: ATG_RARa_TRANS: Attagene TRANS-FACTORIAL HepG2 Assay for human Retinoic Acid Receptor alpha (RARa) (AID 2283005)
Procedure, shortened: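 Reporter transcripts, measured by RT-PCR with fluorescent labeling and capillary electrophoresis after 24 h dosing, reflect activity of an exogenous human RARa–GAL4 fusion in transiently transfected HepG2. Fitted for increase relative to DMSO.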

[3] = biological target: Peroxisome proliferator-activated receptor gamma (Homo sapiens) (UniProt P37231); test: ATG_PPARg_TRANS: Attagene TRANS-FACTORIAL HepG2 Assay for human Peroxisome Proliferator-activated Receptor-gamma (PPARg) (AID 2283007)
Procedure, shortened: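 Human hepatoma HepG2, transient MRTU transfection, 24 h treatment. mRNA reporter signal by RT-PCR plus capillary electrophoresis, fluorescence detection; fitted for increase over DMSO negative control.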

[4] = biological target: human RAR-related Orphan Receptor beta (RORb), RORB (gene 6096) (UniProt Q92753); test: ATG_RORb_TRANS: Attagene TRANS-FACTORIAL HepG2 Assay for human RAR-related Orphan Receptor beta (RORb) (AID 2283010)
Procedure, shortened: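 HepG2 cells were transiently transfected with multiplexed GAL4-UAS reporter units expressing chimeric nuclear receptor–GAL4 proteins, then dosed for 24 h. Reporter mRNA was quantified by RT-PCR with fluorescent labelling and capillary electrophoresis; gain of signal was fitted relative to DMSO.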

[5] = biological target: human RAR-related Orphan Receptor gamma (RORg), RORC (gene 6097) (UniProt P51449); test: ATG_RORg_TRANS: Attagene TRANS-FACTORIAL HepG2 Assay for human RAR-related Orphan Receptor gamma (RORg) (AID 2283011)
Procedure, shortened: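 Transient MRTU transfection of HepG2 (TRANS format, exogenous NR-Gal4 chimera). 24 h dosing. Total RNA → oligo(dT) RT → PCR → 6-FAM labelling → HpaI cut → CE. Gain vs DMSO.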

[6] = biological target: Retinoic acid receptor RXR-alpha (Homo sapiens) (UniProt P19793); test: ATG_RXRa_TRANS: Attagene TRANS-FACTORIAL HepG2 Assay for human Retinoid X Receptor alpha (RXRa) (AID 2283012)
Procedure, shortened: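 HepG2 cells transiently transfected with multiplexed GAL4-UAS reporter units and chimeric NR-GAL4 fusions, dosed 24 h. Reporter mRNA measured by RT-PCR, FAM labelling, HpaI digestion and capillary electrophoresis; gain-of-signal fitted relative to DMSO baseline.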

[7] = biological target: human Retinoid X Receptor beta (RXRb), RXRB (gene 6257) (UniProt P28702); test: ATG_RXRb_TRANS: Attagene TRANS-FACTORIAL HepG2 Assay for human Retinoid X Receptor beta (RXRb) (AID 2283013)
Procedure, shortened: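 HepG2 cells transiently transfected with multiplexed reporter units driven by GAL4-UAS and exogenous chimeric NR-Gal4 proteins; treated 24 h. Reporter mRNA measured by RT-PCR, 6-FAM labelling and capillary electrophoresis; gain-of-signal fitted versus DMSO baseline.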

[8] = biological target: human Peroxisome Proliferator-activated Receptor alpha (PPARa), PPARA (gene 5465) (UniProt Q07869); test: ATG_PPARa_TRANS: Attagene TRANS-FACTORIAL HepG2 Assay for human Peroxisome Proliferator-activated Receptor alpha (PPARa) (AID 2283001)
Procedure, shortened: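 Reporter transcripts from GAL4-UAS units in transfected HepG2 were quantified 24 h after dosing. Detection used reverse transcription, PCR, fluorescent primer extension and capillary electrophoresis, with DMSO as baseline.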

[9] = biological target: Nuclear receptor subfamily 1 group I member 2 (Homo sapiens) (UniProt O75469); test: ATG_PXR_TRANS: Attagene TRANS-FACTORIAL HepG2 Assay for human Pregnane X Receptor (PXR) (AID 2283008)
Procedure, shortened: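 Fluorescence intensity of FAM-labelled, HpaI-digested reporter amplicons, separated by capillary electrophoresis, quantifies induction. HepG2 cells with PXR-Gal4 trans-reporter system were exposed 24 h; DMSO defines baseline.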

[10] = biological target: human Retinoic Acid Receptor gamma (RARg), RARG (gene 5916) (UniProt P13631); test: ATG_RARg_TRANS: Attagene TRANS-FACTORIAL HepG2 Assay for human Retinoic Acid Receptor gamma (RARg) (AID 2283009)
Procedure, shortened: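 HepG2 cells transiently transfected with multiplexed reporter units expressing chimeric RARg-GAL4 and GAL4-UAS-driven reporters; 24 h compound exposure. Reporter mRNA quantified by RT-PCR with fluorescent labelling and capillary electrophoresis; gain-of-signal fitted relative to DMSO baseline.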

[11] = BSK_4H_Eotaxin3: BioMAP Diversity Plus: 4H Assay for Eotaxin 3 Biomarker Activity (AID 2283000; active means hit-call score of the fitted dose curve at least 0.9, where 1 is the maximum; inactive means score below 0.9;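 further: CCL26 protein level quantified by ELISA in parallel with SRB cytotoxicity check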); details: primary human endothelial cells (HUVEC); actives raise or lower the signal
Procedure, shortened: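 Readout is Eotaxin-3 (CCL26) level by ELISA in primary human umbilical vein endothelial cells harvested 24 h after chemical exposure; activity fitted in both directions against DMSO control.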

[12] = read-out: Intercellular Adhesion Molecule 1 (ICAM1), ICAM1 (gene 3383); test: BSK_3C_ICAM1: BioMAP Diversity Plus: 3C Assay for Intercellular Adhesion Molecule 1 (ICAM1) Biomarker Activity (AID 2283003; active means hit-call score of the fitted dose curve at least 0.9, where 1 is the maximum; inactive means score below 0.9); details: primary human endothelial cells (HUVEC); actives raise or lower the signal
Procedure, shortened: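 Primary human umbilical vein endothelial cells in the BioMAP 3C system were exposed to chemicals for 24 h, then ICAM-1 was quantified by ELISA. Activity was fitted bidirectionally against the DMSO negative control baseline.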

[13] = BSK_3C_Proliferation: Cell Proliferation Assessment in the BioMAP Diversity Plus: 3C Assay (AID 2283006; active means hit-call score of the fitted dose curve at least 0.9, where 1 is the maximum; inactive means score below 0.9;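 further: potency may reflect either rise or fall in cell number versus DMSO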); details: primary human endothelial cells (HUVEC)
Procedure, shortened: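 Human umbilical vein endothelial cells were grown sub-confluent and exposed to chemical for 48 h, then fixed with 10% TCA and stained with 0.1% sulforhodamine B; absorbance at 560 nm gave relative cell number, fitted bidirectionally against DMSO baseline.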

[14] = read-out: E-selectin (Homo sapiens) (UniProt P16581); test: BSK_3C_Eselectin: BioMAP Diversity Plus: 3C Assay for Eselectin Biomarker Activity (AID 2283015; active means hit-call score of the fitted dose curve at least 0.9, where 1 is the maximum; inactive means score below 0.9;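 further: cell surface E-selectin protein quantified by ELISA 24 h after dosing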); details: primary human endothelial cells (HUVEC); actives raise or lower the signal
Procedure, shortened: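 HUVEC, 3C stimulation; compound exposure 24 h; E-selectin by ELISA; gain- or loss-of-signal fitted bidirectionally vs DMSO baseline.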

[15] = read-out: Interleukin-1 alpha (IL1a), IL1A (gene 3552); test: BSK_BE3C_IL1a: BioMAP Diversity Plus: BE3C Assay for Interleukin-1 alpha (IL1a) Biomarker Activity (AID 2283016; active means hit-call score of the fitted dose curve at least 0.9, where 1 is the maximum; inactive means score below 0.9); details: primary human bronchial epithelial cells; actives raise or lower the signal
Procedure, shortened: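 Human primary bronchial epithelial cells (BE3C system) were dosed with compound and IL-1a measured by ELISA 24 h later. Activity was fitted bidirectionally against DMSO baseline; cytotoxicity was tracked in parallel cultures by SRB total-protein staining.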

[16] = read-out: Monocyte Chemoattractant Protein-1 (MCP1), CCL2 (gene 6347); test: BSK_3C_MCP1: BioMAP Diversity Plus: 3C Assay for Monocyte Chemoattractant Protein-1 (MCP1) Biomarker Activity (AID 2283017; active means hit-call score of the fitted dose curve at least 0.9, where 1 is the maximum; inactive means score below 0.9); details: primary human endothelial cells (HUVEC); actives raise or lower the signal
Procedure, shortened: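 HUVEC, 3C system; 24 h chemical exposure; MCP-1 by ELISA; bidirectional curve fit vs DMSO baseline.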

[17] = read-out: Monocyte Chemoattractant Protein-1 (MCP1), CCL2 (gene 6347); test: BSK_4H_MCP1: BioMAP Diversity Plus: 4H Assay for Monocyte Chemoattractant Protein-1 (MCP1) Biomarker Activity (AID 2283018; active means hit-call score of the fitted dose curve at least 0.9, where 1 is the maximum; inactive means score below 0.9); details: primary human endothelial cells (HUVEC); actives raise or lower the signal
Procedure, shortened: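 Human umbilical vein endothelial cells (4H system) dosed with chemical; MCP-1 measured by ELISA 24 h after dosing. Bidirectional curve fitting against DMSO negative control as baseline; parallel SRB total-protein staining tracks overt cytotoxicity.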

[18] = read-out: Human Leukocyte Antigen - DR isotype (HLADR), HLA-DRA (gene 3122); test: BSK_3C_HLADR: BioMAP Diversity Plus: 3C Assay for Human Leukocyte Antigen - DR isotype (HLADR) Biomarker Activity (AID 2283019; active means hit-call score of the fitted dose curve at least 0.9, where 1 is the maximum; inactive means score below 0.9;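 further: ELISA of cell-surface HLA-DR on HUVEC 24 h after dosing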); details: primary human endothelial cells (HUVEC); actives raise or lower the signal
Procedure, shortened: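 HUVEC, 3C stimulation, 24 h post-dose; HLA-DR by ELISA; bidirectional curve fit vs DMSO baseline; gain or loss of signal scored.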

Measured: AC50

Chain of Peroxisome proliferator-activated receptor gamma (Homo sapiens) (P37231 whole entry, looked up): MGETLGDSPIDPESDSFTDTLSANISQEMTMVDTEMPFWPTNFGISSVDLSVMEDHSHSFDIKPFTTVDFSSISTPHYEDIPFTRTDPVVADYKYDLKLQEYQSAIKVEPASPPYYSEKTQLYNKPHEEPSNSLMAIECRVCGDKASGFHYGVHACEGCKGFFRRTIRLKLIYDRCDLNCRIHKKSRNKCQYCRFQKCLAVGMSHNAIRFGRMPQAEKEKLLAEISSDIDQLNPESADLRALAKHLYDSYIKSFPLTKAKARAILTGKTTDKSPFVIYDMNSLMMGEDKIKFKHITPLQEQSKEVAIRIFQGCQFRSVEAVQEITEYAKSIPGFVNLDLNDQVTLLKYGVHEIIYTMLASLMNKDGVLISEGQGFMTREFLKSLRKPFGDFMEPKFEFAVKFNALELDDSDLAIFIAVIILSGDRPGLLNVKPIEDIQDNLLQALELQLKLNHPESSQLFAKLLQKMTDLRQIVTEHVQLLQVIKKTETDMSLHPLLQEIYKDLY
Chain of human Peroxisome Proliferator-activated Receptor alpha (PPARa), PPARA (gene 5465) (Q07869 whole entry, looked up, the tested form may be a part): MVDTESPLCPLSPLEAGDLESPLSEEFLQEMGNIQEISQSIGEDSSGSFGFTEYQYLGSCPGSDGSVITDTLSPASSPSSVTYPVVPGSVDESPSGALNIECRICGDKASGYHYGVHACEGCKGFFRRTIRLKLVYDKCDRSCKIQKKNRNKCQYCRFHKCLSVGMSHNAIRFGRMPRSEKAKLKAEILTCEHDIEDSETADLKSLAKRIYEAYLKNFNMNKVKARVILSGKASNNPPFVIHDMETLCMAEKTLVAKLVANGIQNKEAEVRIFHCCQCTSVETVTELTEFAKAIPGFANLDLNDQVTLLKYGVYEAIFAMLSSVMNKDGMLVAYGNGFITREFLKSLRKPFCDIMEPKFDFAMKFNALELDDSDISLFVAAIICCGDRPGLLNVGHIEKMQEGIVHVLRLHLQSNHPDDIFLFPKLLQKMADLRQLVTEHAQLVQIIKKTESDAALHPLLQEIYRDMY
Chain of human RAR-related Orphan Receptor gamma (RORg), RORC (gene 6097) (P51449 whole entry, looked up, the tested form may be a part): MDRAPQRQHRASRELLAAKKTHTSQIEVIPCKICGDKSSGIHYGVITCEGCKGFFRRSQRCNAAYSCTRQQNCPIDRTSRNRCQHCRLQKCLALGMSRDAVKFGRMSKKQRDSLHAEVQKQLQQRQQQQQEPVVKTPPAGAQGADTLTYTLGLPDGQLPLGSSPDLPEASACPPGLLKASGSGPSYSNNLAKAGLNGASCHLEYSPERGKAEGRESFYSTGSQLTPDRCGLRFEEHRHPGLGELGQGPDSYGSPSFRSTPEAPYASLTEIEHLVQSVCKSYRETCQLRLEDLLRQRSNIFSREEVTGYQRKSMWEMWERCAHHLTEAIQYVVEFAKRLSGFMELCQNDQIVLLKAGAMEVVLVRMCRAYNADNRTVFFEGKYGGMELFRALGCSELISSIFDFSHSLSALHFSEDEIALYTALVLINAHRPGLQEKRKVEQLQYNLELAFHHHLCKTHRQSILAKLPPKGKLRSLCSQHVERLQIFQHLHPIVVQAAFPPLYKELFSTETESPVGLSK
Chain of human Peroxisome Proliferator-activated Receptor delta (PPARd), PPARD (gene 5467) (Q03181 whole entry, looked up): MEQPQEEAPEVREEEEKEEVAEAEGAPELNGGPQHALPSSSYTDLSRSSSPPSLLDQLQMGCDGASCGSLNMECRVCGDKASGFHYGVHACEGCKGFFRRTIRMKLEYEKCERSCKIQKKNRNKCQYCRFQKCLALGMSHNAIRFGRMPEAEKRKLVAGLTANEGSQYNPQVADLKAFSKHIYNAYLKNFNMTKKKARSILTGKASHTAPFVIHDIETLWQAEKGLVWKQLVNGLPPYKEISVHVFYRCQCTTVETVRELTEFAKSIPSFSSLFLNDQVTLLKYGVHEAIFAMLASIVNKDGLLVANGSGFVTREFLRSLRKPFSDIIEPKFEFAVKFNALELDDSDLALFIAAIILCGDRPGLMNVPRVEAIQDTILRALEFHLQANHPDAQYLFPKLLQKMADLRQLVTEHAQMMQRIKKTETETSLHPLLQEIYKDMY
Chain of Nuclear receptor subfamily 1 group I member 2 (Homo sapiens) (O75469 whole entry, looked up, the tested form may be a part): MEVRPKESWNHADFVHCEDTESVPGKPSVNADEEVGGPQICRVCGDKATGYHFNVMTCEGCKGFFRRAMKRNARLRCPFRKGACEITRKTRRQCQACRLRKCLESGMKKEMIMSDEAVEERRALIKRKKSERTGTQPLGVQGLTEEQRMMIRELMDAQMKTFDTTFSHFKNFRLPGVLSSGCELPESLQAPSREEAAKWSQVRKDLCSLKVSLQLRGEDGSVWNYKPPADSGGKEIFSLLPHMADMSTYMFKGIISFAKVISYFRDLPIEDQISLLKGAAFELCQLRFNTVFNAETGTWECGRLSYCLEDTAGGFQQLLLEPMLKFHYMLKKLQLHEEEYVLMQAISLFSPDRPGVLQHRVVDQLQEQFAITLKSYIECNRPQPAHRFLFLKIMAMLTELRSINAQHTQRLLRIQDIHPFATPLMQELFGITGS
Chain of Retinoic acid receptor RXR-alpha (Homo sapiens) (P19793 whole entry, looked up, the tested form may be a part): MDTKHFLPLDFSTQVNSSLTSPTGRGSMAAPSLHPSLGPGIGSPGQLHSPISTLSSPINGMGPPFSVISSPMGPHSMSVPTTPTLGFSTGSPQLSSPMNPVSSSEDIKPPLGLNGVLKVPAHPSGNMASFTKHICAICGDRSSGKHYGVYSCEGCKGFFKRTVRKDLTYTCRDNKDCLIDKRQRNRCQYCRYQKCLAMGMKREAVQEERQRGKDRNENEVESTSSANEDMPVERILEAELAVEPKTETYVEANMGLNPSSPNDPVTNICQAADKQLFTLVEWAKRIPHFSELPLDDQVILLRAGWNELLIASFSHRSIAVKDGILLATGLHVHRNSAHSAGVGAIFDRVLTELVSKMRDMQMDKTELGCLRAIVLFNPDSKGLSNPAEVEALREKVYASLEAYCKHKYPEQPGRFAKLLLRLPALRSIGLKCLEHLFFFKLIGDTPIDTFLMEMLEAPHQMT
Chain of human RAR-related Orphan Receptor beta (RORb), RORB (gene 6096) (Q92753 whole entry, looked up, the tested form may be a part): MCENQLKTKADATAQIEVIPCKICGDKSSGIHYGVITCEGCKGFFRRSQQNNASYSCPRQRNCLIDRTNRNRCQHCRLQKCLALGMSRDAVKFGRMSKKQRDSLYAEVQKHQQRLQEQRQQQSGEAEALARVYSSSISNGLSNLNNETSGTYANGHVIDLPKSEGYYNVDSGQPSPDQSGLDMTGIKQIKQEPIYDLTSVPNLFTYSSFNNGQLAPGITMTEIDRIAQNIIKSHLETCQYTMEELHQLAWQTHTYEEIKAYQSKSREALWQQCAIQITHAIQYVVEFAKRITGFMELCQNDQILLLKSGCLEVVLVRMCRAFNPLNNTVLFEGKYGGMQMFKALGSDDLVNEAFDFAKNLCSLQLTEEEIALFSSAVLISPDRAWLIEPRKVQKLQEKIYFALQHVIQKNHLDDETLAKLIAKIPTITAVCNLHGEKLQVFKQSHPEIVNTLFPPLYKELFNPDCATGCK
Chain of human Retinoid X Receptor beta (RXRb), RXRB (gene 6257) (P28702 whole entry, looked up, the tested form may be a part): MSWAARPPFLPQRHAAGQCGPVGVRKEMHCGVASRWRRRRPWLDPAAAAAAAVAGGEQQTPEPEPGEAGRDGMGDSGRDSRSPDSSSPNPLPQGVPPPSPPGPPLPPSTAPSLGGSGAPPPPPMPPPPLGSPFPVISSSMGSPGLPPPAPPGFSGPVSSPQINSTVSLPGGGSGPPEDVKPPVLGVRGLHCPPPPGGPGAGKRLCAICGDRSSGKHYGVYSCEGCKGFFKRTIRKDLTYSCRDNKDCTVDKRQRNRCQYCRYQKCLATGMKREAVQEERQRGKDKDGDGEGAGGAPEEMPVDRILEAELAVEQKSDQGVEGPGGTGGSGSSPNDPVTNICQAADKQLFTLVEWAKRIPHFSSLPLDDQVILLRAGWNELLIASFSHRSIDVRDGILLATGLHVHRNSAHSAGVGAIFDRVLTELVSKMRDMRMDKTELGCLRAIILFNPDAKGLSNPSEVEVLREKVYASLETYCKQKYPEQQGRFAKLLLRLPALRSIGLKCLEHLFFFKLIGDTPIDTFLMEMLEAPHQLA
Chain of Retinoic acid receptor alpha (Homo sapiens) (P10276 whole entry, looked up, the tested form may be a part): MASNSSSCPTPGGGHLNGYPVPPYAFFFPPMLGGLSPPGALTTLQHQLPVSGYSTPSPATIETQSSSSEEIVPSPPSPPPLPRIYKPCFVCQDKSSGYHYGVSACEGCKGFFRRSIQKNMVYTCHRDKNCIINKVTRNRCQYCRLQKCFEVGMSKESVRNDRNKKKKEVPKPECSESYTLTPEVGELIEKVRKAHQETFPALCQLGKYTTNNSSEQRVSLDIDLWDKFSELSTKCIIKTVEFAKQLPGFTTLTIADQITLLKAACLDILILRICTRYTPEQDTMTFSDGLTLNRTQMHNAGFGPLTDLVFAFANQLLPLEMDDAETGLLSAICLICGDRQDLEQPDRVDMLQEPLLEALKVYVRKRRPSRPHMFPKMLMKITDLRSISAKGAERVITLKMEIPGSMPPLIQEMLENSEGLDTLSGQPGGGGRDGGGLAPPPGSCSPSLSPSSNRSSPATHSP
Chain of E-selectin (Homo sapiens) (P16581 whole entry, looked up): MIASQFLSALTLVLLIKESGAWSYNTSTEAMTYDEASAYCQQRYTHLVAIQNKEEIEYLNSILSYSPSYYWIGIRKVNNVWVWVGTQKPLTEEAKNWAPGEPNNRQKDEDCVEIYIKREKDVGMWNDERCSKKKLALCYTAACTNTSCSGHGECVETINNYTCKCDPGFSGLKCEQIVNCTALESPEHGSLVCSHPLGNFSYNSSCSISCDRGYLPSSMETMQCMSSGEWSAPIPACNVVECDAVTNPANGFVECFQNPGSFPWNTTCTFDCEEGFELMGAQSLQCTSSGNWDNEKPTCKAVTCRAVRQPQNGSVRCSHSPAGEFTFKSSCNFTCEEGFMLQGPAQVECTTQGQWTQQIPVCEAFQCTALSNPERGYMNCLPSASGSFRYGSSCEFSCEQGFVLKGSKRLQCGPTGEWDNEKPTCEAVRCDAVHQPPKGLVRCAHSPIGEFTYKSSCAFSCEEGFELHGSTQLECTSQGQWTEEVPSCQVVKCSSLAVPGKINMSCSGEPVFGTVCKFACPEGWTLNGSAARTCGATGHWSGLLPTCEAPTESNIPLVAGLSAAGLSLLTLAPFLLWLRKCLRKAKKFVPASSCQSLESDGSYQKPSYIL

CC(C)(C)c1ccc(OC2CCCCC2O)cc1 (stereo not drawn)
inactive: [1] | [2] | [4] | [5] | [7]
active: [3] 28.4 µM | [6] 26.2 µM

Cc1ccc(S(=O)(=O)NCl)cc1
inactive: [8] | [1] | [3] | [9] | [4] | [5] | [6]

CC(C)=CCCC(C)CCOC(=O)C(C)C (stereo not drawn)
inactive: [1] | [3] | [9] | [5] | [7]

CC(C)OC(=O)c1ccccc1C(=O)OC(C)C
inactive: [2] | [10] | [4] | [6]
active: [3] 100 µM | [7] 18.9 µM

COC(OC(C)=O)c1ccccc1 (stereo not drawn)
inactive: [1] | [3] | [9] | [4] | [5] | [6]

CCCCC(CC)COP(=O)(O)OCC(CC)CCCC (stereo not drawn)
active: [13] 36 µM | [3] 7.51 µM
inactive: [11] | [12] | [4] | [14] | [15] | [16] | [17] | [18]

CCN(Cc1cccc(S(=O)(=O)O)c1)c1ccc(C(=C2C=CC(=[N+](CC)Cc3cccc(S(=O)(=O)O)c3)C=C2)c2ccc(O)cc2S(=O)(=O)[O-])cc1
inactive: [8] | [1] | [3] | [4] | [5] | [6] | [7]
